Pf growth 48h: P. falciparum growth inhibition at 48 hours (one generation) | Potency, µM (titrated, usually from 28.7 µM), inactives show top-dose activity change, negative = inhibition, most hits filed as inhibitors | hit rate 5.9% among 310,000 | P. falciparum luciferase growth in erythrocytes, 48 h; active means well fitted inhibition curve with a large enough effect; inconclusive means small, poorly fitted or top-dose-only effect, or another doubt; inactive means no such curve, though single readings can be large or run the other way; further: potency means the concentration at half of the fitted maximal effect; on the % scale 0 is the no-effect control and ±100 the full control effect
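Growth was read as firefly luciferase luminescence after a 48 h, 37 C, 5% CO2 exposure of compounds to reporter-bearing P. falciparum cultures (0.1% parasitemia, 2% hematocrit final) in Albumax-supplemented RPMI 1640.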
Cycloheximide cs: affects cycloheximide protein synthesis inhibition readout, counter-screen; max response, %; hit rate 12% among 300,000; cell reporter, cycloheximide protein synthesis inhibition counterscreen; in the data active means max response mostly above about 13%, no sharp cut-off; inactive means mostly below about 14%; further: read at 38.3 µM for the half of the compounds with a filed dose; 0% is about no effect
NS1 inh: inhibitors of influenza NS1 protein function. Potency, µM (titrated, usually from 46.1 µM), for the others: at the top dose activity, positive = more growth. hit rate 0.4% among 270,000; further: potency means the concentration at half of the fitted maximal effect; actives are rising curves; nearly all actives have a fitted effect of over 50% in size
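Read-out: OD600 growth recovery of NS1-expressing budding yeast. Cells grown overnight at 30C in -URA glucose medium, washed, resuspended and diluted 1:100 in 2% galactose assay medium, pH 6.0. Same strain lacking NS1 served as positive control.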
Pf growth 96h: inhibits malaria parasite growth, 96 h; hit rate 6.9% among 320,000; P. falciparum luciferase reporter growth, 96 h; Potency, µM (highest dose often 28.7 µM), for the others: top-dose activity change, negative = inhibition, hits mostly inhibitors; active means well fitted inhibition curve with a large enough effect; inconclusive means small, poorly fitted or top-dose-only effect, or another doubt; inactive means no such curve, though single readings can be large or run the other way; further: potency means the concentration at half of the fitted maximal effect; on the % scale 0 is the no-effect control and ±100 the full control effect
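Readout is luminescence from an integrated firefly luciferase in P. falciparum. Red cells, 2% hematocrit and 0.05% parasitemia final, were cultured with compound through two parasite generations (96 hours) at 37 C, 5% CO2.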
SARS PLpro yeast: SARS-CoV PLP inhibition in yeast. S. cerevisiae expressing SARS-CoV PLpro, growth rescue. Potency, µM (top dose mostly 32.9 µM), inactives show at the highest dose activity, positive = growth rescue, actives largely listed as activators. hit rate 0.19% among 330,000. AID 485353; further: potency means the concentration at half of the fitted maximal effect; 0% is about no effect; nearly all actives have a fitted effect of over 55% in size
Shiga toxin inh: Shiga toxin inhibition | Vero cells, Shiga toxin protein synthesis inhibition reporter | inhibition, % at 38.7 µM | hit rate 9.2% among 290,000 | AID 2315; in the data active means inhibition mostly above about 28%, no sharp cut-off; inactive means mostly below about 43%; further: 0% is about no effect
Numbers without * were called inactive; ? = inconclusive; . = no result shown. Sampled rows, rich in hits. Any-hit rate of the full collection: about 21%. Unless noted, the call rests on the fitted dose curve.

SMILES	Pf growth 48h	Cycloheximide cs	NS1 inh	Pf growth 96h	SARS PLpro yeast	Shiga toxin inh
Cc1c(Cl)cccc1NC(=S)N1CCCN(Cc2ccccc2F)C1	?	-1	.	?	-3%	-5
COCCn1c(-c2ccccc2)nc2c(c(=O)c3ccccc3n2C)c1=O	?	1	2%	15µM*	-1%	13
O=C(C1=C[C@@H](c2ccc(Br)cc2)C[C@@H](OCCCCO)O1)N1CCN(Cc2ccc3c(c2)OCO3)CC1	4.1µM*	1	-15%	4.1µM*	-1%	11
Cc1cc(NC(=O)C2CCCCC2)ncc1NC(=O)c1ccccn1	-6%	23	-7%	0%	0%	43
CN(C[C@H](Cc1ccccc1)N(C[C@H](c1ccccc1)N(CCc1ccccc1)N=O)N=O)N=O	?	-1	15%	13µM*	1%	1
Cc1onc(-c2ccccc2Cl)c1C(=O)N1CCOC12CCCCC2	-20%	-1	-1%	-4%	-1%	-19
COc1ccc(NC(=O)CSCC(=O)N(C)Cc2ccc(Cl)c(Cl)c2)cc1	13µM*	.	.	?	-19%	.
COc1ccc(/C=N/N2CCN(c3ccccc3)CC2)cc1Br	5%	2	7%	?	4%	-17
N#Cc1nc(COc2ccc(Cl)cc2Cl)oc1N1CCOCC1	-14%	29*	-95%	7%	-14%	35*
COc1ccc(C(=O)/C=C/c2cccc(OCc3ccccc3)c2)cc1CSCC(=O)O	9.3µM*	-8	8%	4.7µM*	1%	-2
CCc1cc[n+](C2=C([O-])c3ccccc3C(=O)/C2=N\S(=O)(=O)c2cccs2)cc1	4.1µM*	14	14%	?	-17%	26
COc1ccc(C2C(C(=O)Nc3cc(OC)c(OC)c(OC)c3)c3ccccc3C(=O)N2C)cc1 (stereo not drawn)	2.1µM*	-3	.	16%	2%	-13
Cc1ccc2[nH]c(=O)c(-c3nc4cc(C)ccn4c3NCc3ccco3)cc2c1	23%	24*	-13%	52%	3%	23
CCC(=O)N1N=C(c2cccs2)CC1c1ccc(OC)cc1 (stereo not drawn)	-22%	1	4%	?	3%	5
CN(C)c1ccc(/C=N/NC(=O)c2cc(-c3ccc4c(c3)OCO4)n[nH]2)cc1	30%	31*	-9%	12%	1%	60*
CCOP(=O)(OCC)c1nc(/C=C/c2ccccc2)oc1NCc1ccc(OC)cc1	.	3	16%	?	-14%	16
COCCNC(=O)C(c1ccc(C)o1)N(C(=O)c1snc(C(N)=O)c1N)c1ccc(C)cc1 (stereo not drawn)	?	-1	-33%	.	0%	-4
COc1ccc2cc1Oc1ccc(cc1)C[C@H]1c3cc(c(OC)cc3CCN1C)Oc1c(OC)c(OC)cc3c1[C@H](C2)N(C)CC3	2.1µM*	-3	1%	2.1µM*	1%	-4
Cc1nnc(SCC(=O)Nc2sc3c(c2C(N)=O)CCC(C)C3)[nH]c1=O (stereo not drawn)	41%	.	.	46%	-5%	.
CCn1nc(C)c(CN2CCC(C(=O)Nc3cccc(-c4cccc(F)c4)c3)CC2)c1C	10µM*	-5	16%	4%	6%	-4
COc1ccc(CCn2c(SCC(=O)Nc3cc(C)on3)nc3ccsc3c2=O)cc1OC	8.3µM*	7	?	.	-2%	7
CCOC(=O)CCSCC(=O)N1N=C(c2cccs2)CC1c1ccc(C)cc1 (stereo not drawn)	-6%	0	-40%	?	-14%	-9
CCN(CC)C(=O)Oc1nnc(SC(C)C)n1-c1ccc(Cl)cc1	?	-2	-3%	?	1%	-10
COC(=O)Cc1ccc(NC(=S)N2CCN(c3cc(Cl)ccc3C)CC2)cc1	-4%	-3	-1%	?	0%	10
FC(F)(F)c1cccc(-c2ccn3ncnc3n2)c1	0%	-9	.	-1%	-6%	-1
SMILES	Pf growth 48h	Cycloheximide cs	NS1 inh	Pf growth 96h	SARS PLpro yeast	Shiga toxin inh
COC(=O)c1c(-c2ccccc2)csc1NC(=O)c1c(-c2ccccc2)noc1C	13µM*	2	17%	?	-1%	11
CC(=O)NNC(=S)NC(=O)C(c1ccccc1)c1ccccc1	2.1µM*	-1	-16%	?	1%	-4
CCOC(=O)c1[nH]c2ccc(OCC)cc2c1NC(=O)CN1CCN(c2ccccc2)CC1	?	28*	-4%	51%	4%	60
CCCN1CCC(=O)N([C@H](CSc2ccc(Br)cc2)c2ccccc2)CC1	0%	35*	-7%	?	-1%	19
CCCC(CCC)C(=O)Nc1ccc2c(c1)N(C(=O)CN1CCN(C)CC1)c1ccccc1CC2	5.2µM*	-1	-2%	-6%	0%	28
O=C(c1ccc(=O)oc1)N1CCCc2ccccc21	85%	51*	?	172%	2%	76*
CC(=O)c1sc(-c2cccc(Cl)c2)nc1C	70%	20*	-5%	87%	3%	49
Cc1ccc2nc(CNC(=O)C3CCC(=O)N(Cc4ccccc4F)C3)cn2c1 (stereo not drawn)	-8%	-1	1%	-4%	-1%	-4
Cc1c(N(C)S(=O)(=O)c2cccc(C(=O)NC(C)C)c2)c(=O)n(-c2ccccc2)n1C	-69%	-1	24%	12µM*	2%	-11
CCOc1ccc(N2C(=O)c3cccnc3C2Nc2ccc(C)c(C)c2)cc1 (stereo not drawn)	.	-1	-1%	4.7µM*	4%	-8
COc1ccc(C2CC(c3cccs3)=NN2C(=O)CSc2nc(=O)n3cc(C)ccc3n2)cc1 (stereo not drawn)	10µM*	.	.	8.3µM*	7%	.
Cc1ccccc1C(=O)Nc1cc(S(=O)(=O)N2CCOCC2)ccc1N1CCN(C)CC1	?	.	.	-4%	-3%	.
CC(C)N1C(=O)CC(Nc2ccc(N3CCOCC3)cc2)C1=O (stereo not drawn)	.	39*	-2%	68%	-8%	30
c1ccc(-c2onc3c2CCCC3)cc1	13%	16*	-22%	.	-8%	71*
O=C(c1cc2c(ccc3ccccc32)o1)N1CCCCC1	241%	52*	-27%	-28%	-9%	90*
C/C(=N\NC(=O)c1nn(C)cc1Br)c1cccc(NC(=O)C2CCCC2)c1	9%	65*	-8%	5%	4%	102*
CCC(C)(C)NC(=O)c1cc([N+](=O)[O-])ccc1N1CCOCC1	13%	-2	2%	11%	11%	-5
Cc1cccc(C)c1N1CCN(c2ccc3nnc(C(F)(F)F)n3n2)CC1	9.3µM*	-2	9%	.	-15%	-3
Cc1c(NC(=O)C(C)OC(=O)c2cccnc2Cl)c(=O)n(-c2ccccc2)n1C (stereo not drawn)	3%	.	.	-14%	5%	.
COc1ccc(-c2coc3cc(OC4OC(CO)C(O)C(O)C4O)cc(O)c3c2=O)cc1 (stereo not drawn)	107%	.	.	224%	0%	.
COc1ccccc1N1CC=C(c2cccc([N+](=O)[O-])c2)NC1=O	-10%	7	6%	45%	1%	19
CCN(CC)c1ccc(/C=N/N2CCN(c3ccccc3OC)CC2)cc1	13%	3	21%	39%	-3%	25
